Compound activity: PubChem, National Center for Advancing Translational Sciences (NCATS)
Many of the other results were omitted from the sample, so hits are more common in it than they were.
Pf Dd2 inh = blocks in vitro growth of P. falciparum Dd2 | Potency, µM (doses to about 28.9 µM), hits mostly inhibitors | P. falciparum Dd2 growth, SYBR Green, 72 h | 4.3% of 120,000 active; active means well fitted inhibition curve with a large enough effect; further: nearly all actives have a fitted effect of over 65% in size
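Readout: SYBR Green fluorescence, 485 nm excitation, 535 nm emission, after ~16 h lysis at 37C. Before that, Dd2-infected red cells (2.5% hematocrit) grew 72 h with compound, 29 uM top final concentration.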
Of the large screens only hits and unclear results are named; the others gave an inactive call.

CC(C)CC(=O)N1CCCN(S(=O)(=O)c2ccccc2)CCC(=O)NCC1	none
CCc1nc2c(c(-c3ccc(Cl)cc3)n1)CN(Cc1ccc(N(C)C)cc1)CC2	Pf Dd2 inh 8.91µM
CC1=C[C@@H](CNC(=O)CCC(=O)O)[C@H](C(C)C)C[C@H]1CC(=O)NCc1ccccn1	none
CCCNc1cc(N2CCC(CCC(=O)O)CC2)ncn1	none
Cc1nc(CN2C(=O)OC3(CCN(C(=O)Cc4ccccc4)CC3)C2(C)c2ccccc2)cs1 (configuration not stated)	none
CCOCCn1cc(C2CCN(S(=O)(=O)c3c(C)cc(C)cc3C)CC2)c2ccccc21	none
Cn1c(SCC(=O)Nc2ccccc2F)nc2c([nH]c3ccccc32)c1=O	none
COc1ccc(-c2ccc(C(=O)N3Cc4[nH]cnc4CC3C(=O)O)o2)cc1 (configuration not stated)	none
Cc1cccc(CN2CCc3c(n(Cc4cccnc4)n(CCc4ccccc4)c3=O)C2)n1	none
CCOc1ccc(-c2cn3c(n2)sc2cc(C(=O)NCCc4ccc(OC)cc4OC)ccc23)cc1	Pf Dd2 inh 5.6µM
Cc1ccc2nc(-c3cc(NC(=O)c4ccc5c(c4)OCCO5)ccc3Cl)oc2c1	none
CCCn1nccc1S(=O)(=O)N[C@@H]1CCOC[C@H]1Oc1ccccn1	none
CCOC(=O)N1CCC(NC(=O)c2cnn(-c3ccc(F)cc3F)c2C2CCN(C(=O)OC(C)(C)C)CC2)CC1	Pf Dd2 inh 3.55µM
CCC(C)NC(=O)C1COC2(CCN(C(=O)Cc3ccccc3)CC2)N1C(=O)c1cccc(C)c1 (configuration not stated)	none
COc1ccc(C(=O)N2CCC3(CC2)N(C)C(=O)CS3(=O)=O)c(C)c1	none
CC1=C[C@@H](CNC(=O)c2cncnc2)[C@H](C(C)C)C[C@H]1CC(=O)NC1CCCC1	none
O=C(Nc1ccc(F)cc1)N[C@@H]1C[C@H](CO)[C@@H](O)[C@H]1O	none
COc1ccc(-c2nc(C)nc3c2CN(C(=O)c2ccccc2)CC3)cc1	none
CCN1CCC(N2CCCC(N3CCN(c4ccccc4OC)CC3)C2)CC1 (configuration not stated)	none
CC(=O)c1cc(C(=O)N2CCC3(CC2)Nc2ccccc2NC3=O)[nH]n1	none
CC[C@H]1CN(S(=O)(=O)c2ccc(OC)cc2)CC[C@H]1CC(=O)NCc1ccc(OC)cc1	none
Cc1c(C(=O)OC2CCCC2)[nH]c2c1C(=O)CC(c1ccc(C(C)(C)C)cc1)C2 (configuration not stated)	none
COc1cccc(CNC(=O)c2cc(-c3cccc(OC)c3)n[nH]2)c1	none
C[S+](=O)([O-])c1ccc(-c2ncc3c(n2)OCCN(c2ccccc2)C3=O)cc1	none
Cc1cccc(-c2ccc3c(c2)C(=O)N2CC[C@H](N)[C@H]2C(=O)N3)c1C	none
CN1CC(=O)N(c2ccccc2F)Cc2c(NCc3cccc(C(F)(F)F)c3)ncnc21	none
CN1CCOc2nc(-c3ccc(Oc4ccccc4)cc3)ncc2C1=O	Pf Dd2 inh 5µM
CN1c2cccnc2CN(C2CCCCC2)CC[C@H]1CO	none
O=C(c1cn(C2CNC2)nn1)N1CCCC1	none
O=c1c2[nH]c3ccccc3c2nc(SCc2ccccc2F)n1-c1ccc(F)cc1	none
COCCc1noc([C@@H]2CN(Cc3cccc(Cl)c3)C[C@H]2CO)n1	none
NC(=O)CNC(=O)c1cc2c(s1)CCN(C(=O)c1ccc(Cl)cc1)C2	none
CC(C)CCN(C)Cc1ccccc1C(F)(F)F	none
C=CCNC(=O)c1ccc2cc[nH]c2n1	none
Cc1oc2ccn(Cc3cccc(F)c3)c(=O)c2c1C(=O)NCc1ccccc1	none
O=C(c1ccsc1)N1CCC(c2n[nH]c(=O)n2Cc2ccc(F)cc2)CC1	none
CCC(=O)NCCC1CCN(C(=O)Nc2ccc(C)cc2)CC1	none
O=C(N[C@H]1[C@H](O)[C@H](O)C[C@@H]1c1cccnc1)c1ccccn1	none
COc1ccccc1CN1C(=O)O[C@@H]2CN(c3nc(C)cc(C)n3)C[C@@H]21	none
CN(C)Cc1cc(C[C@@H]2C[C@H](NCc3ccc(F)cc3)C2(C)C)no1	Pf Dd2 inh 3.2µM
CNc1cc(C2CC(NS(=O)(=O)c3cc(C)sc3C)C2)nc(N)n1 (configuration not stated)	Pf Dd2 inh 8.9µM
N#Cc1cccc(NC(=O)CN2C(=O)NC3(CCOCC3)C2=O)c1	none
CCNC(=O)N1CC(Oc2ccccc2-c2nc(-c3cnccn3)no2)C1	none
CCOc1ccccc1NC(=O)N(C)CC1CCOCC1	none
Cc1noc(Cn2c(=O)c3cc4c(cc3n(CC(=O)Nc3ccc(C(C)C)cc3)c2=O)OCO4)n1	Pf Dd2 inh 13µM
CC(C)NC(=O)c1cc(-c2ccccc2F)cc2c1OCCN2Cc1cccnc1	none
CCN(Cc1ccccc1)C(=O)CCC[C@@H]1[C@H]2CCCN3CCC[C@@H](CN1C(=O)c1ccccc1)[C@@H]23	Pf Dd2 inh 2µM
Cc1ccc(NC(=O)N(C)CC2CCOCC2)cc1F	none
CC(=O)Nc1ccc(CN2C[C@@H](F)[C@@H](OCc3nc4cc(C)c(C)cc4[nH]3)C2)cc1	Pf Dd2 inh 11.2µM
CCCN(C(=O)CCn1cnc2onc(-c3ccc(F)cc3)c2c1=O)c1ccccc1C	none
CCOc1ccc(NC(=O)Cn2c(=O)n(CCc3ccccc3)c(=O)c3c4c(sc32)CCCC4)cc1	none
CCOc1ccc(-n2c(SCC(=O)Nc3ccc4c(c3)OCCO4)nc3c([nH]c4ccccc43)c2=O)cc1	none
COc1ccc(-c2ccccc2NC(=O)C2CCCN2C(=O)CC(C)(C)C)cc1 (configuration not stated)	none
COCC(=O)NC[C@H]1COCc2nc3cc(C(=O)OC)ccc3n21	none
Cc1cccc(-c2ccc3c(c2)C(=O)N2CC[C@H](NC(=O)c4cccnc4)C[C@H]2C(=O)N3)c1C	none
CCCC(=O)N1Cc2ccccc2CC2(CCN(Cc3cccnc3)C2)C1 (configuration not stated)	Pf Dd2 inh 11µM
O=C(Nc1ccc2c(c1)OCO2)C1CCCN(c2cnn(Cc3ccccc3)c(=O)c2)C1 (configuration not stated)	Pf Dd2 inh 10µM
COc1ccccc1OCCN1C(=O)C2(CCOCC2)CC1c1nnnn1C(C)(C)C (configuration not stated)	none
COc1ccccc1CNC(=O)c1ccc(Cn2ccn3nc4c(c3c2=O)CCCC4)cc1	none
CCc1ccccc1NC(=O)CSc1nc(-c2cccc(Cl)c2)nc2c1Cc1c(CO)cnc(C)c1O2	none
COCC1CN(Cc2cccc(C#N)c2)CC12CCNCC2 (configuration not stated)	none
CN1CCC(NC[C@H]2COCc3nc4cccnc4n32)CC1	none
O=C(c1cccc(=O)[nH]1)N1CCCC(c2n[nH]c(=O)n2-c2ccccc2)C1 (configuration not stated)	none
COc1ccc(-c2nc3c(c(=O)[nH]2)CCN(C(=O)c2nccc4ccccc24)C3)cc1	Pf Dd2 inh 5µM
COc1ccccc1-c1ccc2ncc(Nc3ccc4c(c3)OCO4)n2n1	none
CCOC(=O)c1cc(-c2ccccc2)n(CCC(=O)Nc2cc(C)cc(C)c2)c1C	Pf Dd2 inh 3.2µM
O=c1cc(-c2cccnc2)oc2c(-c3ccccc3F)nccc12	none
CC(=O)N1CCN(C(=O)C2(C)CCc3cnc(Nc4ccccc4)nc32)CC1 (configuration not stated)	none
O=C1[C@@H]2C[C@@H](CN2CC2CC2)Oc2ccccc2N1Cc1ccc(OC(F)(F)F)cc1	Pf Dd2 inh 4µM
O=C(Cn1ccn2nc(-c3ccccc3)c(CO)c2c1=O)N1CCC(Cc2ccccc2)CC1	none
CC(C)CCN1CC2(CCCN(C(=O)CCn3cnnc3)C2)CCC1=O (configuration not stated)	none
